Compound activity: PubChem, The Scripps Research Institute Molecular Screening Center
TEAD-YAP inh: TEAD-YAP interaction inhibition; HEK-TIYL cells, TEAD-Gal4/YAP UAS-luciferase luminescence; AID 1259422; inhibition, % at 9.12 µM; 1.4% of 640,000 active; in the data active means inhibition above about 32%;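 further: 0% = median of test compound wells and 100% = reference inhibitor wells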
MITF inh: human MITF inhibition, primary screen; O75030; AlphaScreen MITF homodimerization, bead proximity signal; inhibition, % at 2.6 µM; 0.91% of 650,000 active; AID 1259374; in the data active means inhibition above about 50%;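 further: 0% = vehicle wells with protein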
FBW7 act: human FBW7 E3 ligase activation, primary screen; Q969H0; AID 1259310; AlphaScreen FBW7–phospho-cyclin E peptide binding, activator screen; 0.13% of 650,000 active; normalized activity (activation), % at 26.1 µM; in the data active means normalized activity above about 1.9%;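 further: purified mutant Fbw7 with reduced substrate affinity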
GPR151 activ: activates the human receptor GPR151. Q8TDV0. PathHunter beta-arrestin GPR151 cells, luminescence. activation, % at 11.2 µM. 1% of 650,000 active; in the data active means activation above about 4.9%;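 further: 0% = median of compound wells and 100% = cells with positive control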
Target sequence (Q8TDV0 whole entry, looked up): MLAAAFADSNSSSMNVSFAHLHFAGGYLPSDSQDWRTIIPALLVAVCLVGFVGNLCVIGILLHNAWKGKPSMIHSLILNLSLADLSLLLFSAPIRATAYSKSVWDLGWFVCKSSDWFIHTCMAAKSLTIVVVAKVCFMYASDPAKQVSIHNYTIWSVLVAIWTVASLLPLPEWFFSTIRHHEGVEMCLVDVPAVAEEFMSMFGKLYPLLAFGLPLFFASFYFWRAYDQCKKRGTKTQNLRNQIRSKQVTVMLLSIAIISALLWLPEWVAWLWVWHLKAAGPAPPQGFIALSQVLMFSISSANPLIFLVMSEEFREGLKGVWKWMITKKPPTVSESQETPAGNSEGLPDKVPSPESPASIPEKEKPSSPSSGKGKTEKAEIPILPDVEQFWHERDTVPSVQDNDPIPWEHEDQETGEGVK
Active calls of the source: *. Rows were chosen to be rich in hits. Some 3.5% of all compounds tested hit in one or more screens of this group.

SMILES | TEAD-YAP inh | MITF inh | FBW7 act | GPR151 activ
O=C(Nc1ccc(-c2nc3ccccc3o2)cc1)Nc1c(F)cccc1F | -39 | 9 | 1 | -2
C=CCC(=O)NCC1Cc2cc(F)cc(-c3ccc(C(C)=O)s3)c2O1 (stereo unspecified) | 6 | 5 | 0 | -1
CCc1ccc(NC(=O)C(=O)N/N=C(\C)CC(=O)Nc2ccc(F)cc2)cc1 | 8 | 2 | 0 | -1
O=C(CSc1nc2ccc([N+](=O)[O-])cc2[nH]1)Nc1ccc(F)c(F)c1 | 69* | 0 | 0 | 0
NC(=O)c1ccc(Nc2nccc(-c3cccc(Nc4ccccc4)c3)n2)cc1Cl | 36* | -2 | 0 | 0
COC(CNC(=O)CCCCCn1c(=S)[nH]c2cc3c(cc2c1=O)OCO3)OC | -5 | -8 | 0 | 2
COCCNC(=O)c1ccc2cncc(-c3ccsc3)c2n1 | 78* | 14 | 0 | 0
O=c1[nH]c2sc3c(c2c(=O)n1-c1ccccc1)CCCC3 | 6 | 3 | 0 | 0
COc1ccc(CCNC(=O)c2cccc(Nc3ccncc3)n2)cc1 | 2 | -2 | 0 | 4
O=C(CSc1n[nH]c(-c2ccncc2)n1)c1ccc(F)cc1 | 3 | -7 | 0 | 2
C=CCNCCOCCOc1ccc(C(C)(C)C)cc1C | 0 | 9 | 0 | -1
O=C(O)C1Nc2c(O)ccc(Br)c2C2C=CCC12 (stereo unspecified) | 2 | 86* | 0 | 0
CN(C)c1cccc(Nc2cc(NC3CCN(Cc4ccccc4)CC3)ncn2)c1 | 1 | 7 | 0 | 1
NCCOc1cc(-c2cn[nH]c2)ccc1NC(=O)C1COc2ccccc2C1 (stereo unspecified) | 41* | 13 | 0 | -1
CCOC(=O)C1CCCN(c2c(N3CCN(c4cccc(Cl)c4)CC3)c(=O)c2=O)C1 (stereo unspecified) | 8 | -7 | 0 | 1
Cc1ccc2c(c1)CN(CC(=O)N1CCCC1c1nccs1)CC(c1ccsc1)O2 (stereo unspecified) | 8 | 8 | 0 | 0
COc1ccccc1NC(=O)Cn1c(C)cc(=O)c2ccccc21 | 64* | -2 | 0 | -1
COc1ccc(CCNc2nc(Nc3ccc(N4CCOCC4)cc3)nc3c2ncn3-c2ccsc2)cc1 | 62* | 17 | 0 | 1
COC(=O)CSc1nnc(-c2ccc(C(C)(C)C)cc2)o1 | 66* | 1 | 0 | -1
COc1ccc(N2C(N)=C(C#N)C(c3ccccc3)C3=C2CCCC3=O)cc1 (stereo unspecified) | 44* | 4 | 0 | 0
Cc1ccc(/C=C/C(=O)c2ccc(N3CCOCC3)cc2)s1 | 49* | -1 | 0 | 0
CCN1/C(=C/c2ccc3cc(C)ccc3[n+]2CC)Sc2cc(NC(C)=O)ccc21 | 10 | 20 | 0 | 0
COc1cc(/C=N/NC(=O)CCN2CCN(C)CC2)cc(OC)c1O | -1 | 51* | 0 | 0
C[C@@H](N)c1ccc(C(=O)Nc2ccncc2)cc1 | 50* | -3 | 0 | 0
c1ccc(CN2CCC(N3CCN(Cc4ccccn4)CC3)CC2)cc1 | 4 | 40 | 1 | -2
SMILES | TEAD-YAP inh | MITF inh | FBW7 act | GPR151 activ
CCC1=Nc2cc(C(=O)NCCCN3CCOCC3)ccc2Sc2ccc(C)cc21 | -1 | -4 | 0 | 0
Nc1ccc(C(=O)OCc2nc3cc4ccccc4cc3[nH]2)cc1 | 48* | -2 | 0 | -1
CC(C)C1CCC(Nc2ncc(-c3cccc(C(=O)N(C)C)c3)n3ccnc23)CC1 (stereo unspecified) | 29 | 16 | 0 | -1
CC1CCCN(C(=O)COC(=O)c2ccc(I)cc2)C1 (stereo unspecified) | 13 | 0 | 0 | -1
O=C(N/N=C/c1cccc(O)c1O)c1ccc(O)cc1 | -9 | 57* | -1 | -1
COc1ccc(-c2ncc(C)c(Nc3cc(OC)c(OC)c(OC)c3)n2)cn1 | 19 | 8 | 0 | 0
COc1cc(C(=O)O)ccc1OCc1ccc(C)cc1 | 5 | 12 | 0 | -4
Cc1c2oc3c(C)ccc(C(=O)OC(C)C4NC(=O)C(C(C)C)N(C)C(=O)CN(C)C(=O)C5CCCN5C(=O)C(C(C)C)NC4=O)c3nc-2c(C(=O)OC(C)C2NC(=O)C(C(C)C)N(C)C(=O)CN(C)C(=O)C3CCCN3C(=O)C(C(C)C)NC2=O)c(N)c1=O (stereo unspecified) | 96* | -2 | 0 | 3
CC(C)[C@@H](CO)Nc1ccc2ncc(-c3ccc(N4CCOCC4)cc3)n2n1 | 3 | -9 | 0 | 0
CC(=O)N1N=C(c2c(-c3ccccc3)c3cc(Br)ccc3[nH]c2=O)CC1c1ccco1 (stereo unspecified) | 3 | 16 | 1 | -1
Cc1ccc(-c2nccnc2NS(=O)(=O)c2cccc(Cl)c2)cc1 | -4 | 4 | 0 | 0
CC(C)=CCN1CCN(Cc2cccc(OCCO)c2)CC1CCO (stereo unspecified) | 0 | 0 | 0 | -1
COc1ccc(C2=NN(c3nc(-c4ccc(Cl)cc4)c4ccccc4n3)C(c3ccc(Br)cc3)C2)cc1 (stereo unspecified) | -2 | -5 | 0 | 1
COc1ccc(Nc2nc(Nc3ccc(C)cc3)nc(Sc3nc4ccccc4[nH]3)n2)cc1 | 16 | 20 | 0 | -1
Cc1cccc(N(C)c2ccnc3c(-c4cccc(C(N)=O)c4)cnn23)c1 | 34* | -10 | 0 | 2
O=C(O)C1Nc2ccccc2C2C=CCC12 (stereo unspecified) | -6 | 75* | -2 | 0
O=C(CCl)NCc1ccc2[nH]c3c(c2c1)CCCC3 | 34* | 15 | 0 | 2
N#CC(C#N)=C(N)/C(C#N)=C/c1ccc(-c2cc(C(=O)O)cc(C(=O)O)c2)o1 | 2 | 63* | -1 | -1
CCOC(=O)c1c(SCc2ccc(C)cc2)nc(=O)[nH]c1C | -6 | -10 | 0 | 1
Cc1sc(NC(=O)c2ccco2)c(C(c2cccnc2)N2CCOCC2)c1C (stereo unspecified) | 29 | 12 | 0 | -1
O=C(CC1CC2CCC1C2)Nc1nnc(-c2cccnc2)s1 (stereo unspecified) | 5 | -9 | 0 | 3
COc1ccc(-c2cn3cc(-c4cccc([N+](=O)[O-])c4)nc3n2C)cc1 | 98* | 2 | 0 | -7
Cc1cccc(NC(=O)Cc2nn(C)c(=O)c3ccccc23)c1 | 45* | 7 | 0 | 1
Cc1ccc(NCc2nc3ccccc3n2C)cc1 | 35* | 23 | 0 | -5
Cc1ccc2nc(-c3ccccc3Cl)cn2c1 | 93* | -6 | 0 | -7
SMILES | TEAD-YAP inh | MITF inh | FBW7 act | GPR151 activ
CCCNc1nc(-c2ccc(C(N)=O)cc2)nc2c1ncn2-c1ccsc1 | 52* | 7 | 0 | -1
COc1cc(N2CCOCC2)ccc1Nc1cc(Nc2ccccc2NC(C)=O)c(C(F)(F)F)cn1 | 46* | -7 | 0 | -1
CCc1cc(C(=O)NCc2ccccc2)cs1 | -12 | 20 | 0 | 1
Cc1c(NC(=O)Nc2cccc(Cl)c2)cccc1[N+](=O)[O-] | -11 | 27 | 0 | 1
CC(=O)N1CCN(C2=NC(=O)/C(=C\c3ccccc3OC(C)C)S2)CC1 | -3 | 2 | 0 | 1
Nc1ccc2oc(-c3ccc4nc[nH]c4c3)nc2c1 | 61* | 6 | 0 | -6
O=c1c(-c2ccc3c(c2)OCCCO3)coc2cc(O)ccc12 | 75* | -1 | 0 | -3
